Source: PubChem BioAssay (NCI)
The panel holds about 83,000 compounds, 20% with a hit somewhere; the sample as a whole holds those more often.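 Growth was measured after 48 h exposure to one concentration of compound in 96-well plates. Values under 10 count as active.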 Unmarked numbers belong to inactive results. Activity calls are given as the source filed them.

Tests used:
Experiment in all cases: NCI-60 one-dose screen, 48 h (100 = growth as untreated, 0 = no growth, -100 = all killed)
Conditions in all cases: 10 µM unless noted
NCI-H23 lung = system: NCI-H23 lung
NCI-H226 lung = system: NCI-H226 lung
NCI-H322M lung = system: NCI-H322M lung
HOP-62 NSCLC = system: HOP-62 NSCLC
NCI-H460 lung = system: NCI-H460 lung
HOP-92 NSCLC = system: HOP-92 NSCLC
NCI-H522 lung = system: NCI-H522 lung
A549/ATCC NSCLC = system: A549/ATCC NSCLC
786-0 renal = system: 786-0 renal
COLO 205 colon = system: COLO 205 colon

SMILES | growth (NCI-H23 lung) | growth (NCI-H226 lung) | growth (NCI-H322M lung) | growth (HOP-62 NSCLC) | growth (NCI-H460 lung) | growth (HOP-92 NSCLC) | growth (NCI-H522 lung) | growth (A549/ATCC NSCLC) | growth (786-0 renal) | growth (COLO 205 colon)
CCN1C(=S)N(CC)C2C1NC(=S)N2/N=C/C=C/c1ccccc1OC (stereo not given) | 24.1% | 57% | 45.2% | 39.2% | 6.8% (active) | 74.6% | -11.3% (active) | 17.7% | 35.6% | 10%
CCOC(=O)c1cn2ncnc(Oc3ccc(NC(=O)NC4CC4)c(F)c3)c2c1C | 90.4% | 78.6% | 105% | 95.2% | 99.1% | 132% | 90.2% | 102% | 106% | 113%
CCN(CC)CCCC(C)Nc1ccc2cc(OC)ccc2n1 (stereo not given) | 107% | 107% | 94.7% | 91.4% | 108% | 91.5% | 99.1% | 85.4% | 98.9% | 107%
COc1cc2nc(Nc3cccc(F)c3)nc(Nc3cc(C)[nH]n3)c2cc1OC | -71.2% [20 µM] (active) | -49.4% [20 µM] (active) | -100% [20 µM] (active) | -53.2% [20 µM] (active) | -69.7% [20 µM] (active) | -88.9% [20 µM] (active) | -42% [20 µM] (active) | -55% [20 µM] (active) | -81.8% [20 µM] (active) | -60.9% [20 µM] (active)
NC(CSC(c1ccccc1)(c1ccccc1)c1ccc2c(c1)OCO2)C(=O)O (stereo not given) | 14.6% | 75% | 26.6% | 55.3% | 7.27% (active) | 10.9% | -20.9% (active) | 18.5% | 51.1% | -32% (active)
CCOC(=O)N1CCN(S(=O)(=O)c2oc(-c3ccc(Cl)cc3)nc2C#N)CC1 | 75.9% | 93.4% | 99.3% | 96% | 103% | 97.6% | -6.61% (active) | 96.8% | 92.7% | 47%
COc1cccc(NC(=O)c2cccc(C3CCc4c(cc(OC)c(OC)c4OC)O3)c2)c1 (stereo not given) | 73.9% | 53.7% | 54.2% | 85.2% | 84% | 26.3% | 53.1% | 70.8% | 86.6% | 80.2%
Cn1c(O)c(C(/C=C/c2ccccc2)=Nc2ccccc2N)c(=O)n(C)c1=O | 94.2% | 97.9% | 105% | 105% | 104% | 82.4% | 90.3% | 103% | 103% | 95%
CC(=O)c1cc(-c2ccccc2N)n(-c2ccc3c(c2)OCO3)c1C | 43.4% | -0.426% (active) | 31.6% | 30.6% | 2.71% (active) | 38.8% | 18.4% | 19.5% | 23.9% | -18.6% (active)
CNCc1cccc2c1OCCOCCN(C)C(=O)CN(C)S(=O)(=O)c1ccc(cc1)-c1cnc(N)c(n1)C(=O)N2 | 6.92% (active) | -33.3% (active) | 40.4% | -6.9% (active) | -40.9% (active) | 46.5% | 23.5% | 11.9% | -40.3% (active) | 19.9%
CC(CN)[C@@H]1CC[C@]2(CO)CC[C@]3(C)[C@H](CC[C@@H]4[C@@]5(C)CCC(N)C(C)(C)[C@@H]5CC[C@]43C)[C@@H]12 (stereo not given in full) | -29.1% (active) | 85.2% | 48.8% | -48.1% (active) | -80% (active) | 70.9% | -50.4% (active) | -89.3% (active) | -63.1% (active) | 32.8%
COc1cc(Nc2ncccc2NC(=O)c2cn(Cc3cccc(Oc4ccccc4)c3)nn2)cc(OC)c1 | 83.8% | 83% | 85.5% | 99.7% | 102% | 98.4% | 81% | 86% | 87.2% | 86.5%
COc1cc2ncnc(Nc3ccc(F)c(Cl)c3)c2cc1OCC(=O)N1CCN(c2ccc(F)cc2)CC1 | 97% | 96.3% | 36.5% | 95.2% | 101% | 87.9% | 72.2% | 79.7% | 79% | 101%
CC1=C(C(=O)n2c3ccccc3c3ccccc32)C(c2cccc([N+](=O)[O-])c2)C(C(=O)n2c3ccccc3c3ccccc32)=C(C)N1 | 91.9% | 96.9% | 98.4% | 102% | 102% | 93.8% | 101% | 102% | 103% | 108%
